This is an account of results in the supplement of paper PMC11417369.

± gives the standard deviation of the averaged measurements. In all, about 25,000 sequences were measured (“ln(normalized median fluorescence intensity)”: median about 8.6, highest 2% from about 10 on). Only a selection was taken, and the highest values are over-represented in it overall.

The subject of this experiment is PfAP2-EXP AP2 domain (GST-tagged). Briefly: gcPBM binding intensity (ln(normalized median fluorescence intensity)); higher = stronger DNA binding. The method in brief:
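Binding intensity values are the highest Masliner-normalised natural-log median intensity among replicate spots of either probe orientation. The binding step lasted 1 h in 1× PBS with 1% milk, 0.2 mg/ml BSA, 0.5% salmon testes DNA and 0.03% Triton X-100, using GST-tagged P. falciparum DNA-binding domains expressed in E. coli on an Agilent 4 × 180k array of primer-extended double-stranded 36-bp intergenic genomic probes plus negative controls. Alexa488 anti-GST antibody and a 488 nm scan detected bound protein.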
“CTTACATAAAATATCACACACATAAAAAAACAATAT [CACACA_site1901]”: the “gcPBM binding intensity (ln)” value stood at 8.87 ± 0.39.

For “ACTACATAATATTTACGTACCTAAAAAATTCTTATA [XGTACX_site509]”, the “gcPBM binding intensity (ln)” value was determined as 8.51 ± 0.33.

Regarding “AAAAAACACGGACACACACACATATACATACATACA [CACACA_site5470]”, the “gcPBM binding intensity (ln)” value was 9.07 ± 0.3.

Take “TTTATAATAAAATTTTTACACACTTTAAAAAAAAAA [CACACA_site8070]”: the “gcPBM binding intensity (ln)” value turned out to be 8.07 ± 0.37.

“TATATTAATAATAAGTGTACATATATATATATTTTT [XGTACX_site288]”: the “gcPBM binding intensity (ln)” value came out at 8.36 ± 0.3.

On to “TAAATAATAATAAAATGTACATTATATATGTATATG [XGTACX_site8672]”, for which the “gcPBM binding intensity (ln)” value is 8.44 ± 0.36.

Consider “ATTTAAAAAAAAAAAAAAAAAAAAAAAAAAAGAAAA [CACACA_negctrl_site722]”, for which the “gcPBM binding intensity (ln)” value was 8.01 ± 0.43.

Take “TACACAAGGGGAAAAATATATATATATATATATATA [TGCATGCA_negctrl_site217]”: the “gcPBM binding intensity (ln)” value was 10.2 ± 0.57.

As for “ATTTATTTATTTATATGTACTTATATATGTATTTTC [XGTACX_site6269]”, the “gcPBM binding intensity (ln)” value was found to be 8.85 ± 0.25.

In the case of “AGAGGCCAGCTTTCTCTTCTAAACATGTACAAAAAT [GTGCAC_negctrl_site98]”, the “gcPBM binding intensity (ln)” value was determined as 8.63 ± 0.49.

Turning to “TCTCTAACTTTTAATACACACAAATAAATAAATAAA [CACACA_site6245]”, the “gcPBM binding intensity (ln)” value was 8.47 ± 0.35.

Turning to “TATATATGTTAAAACGTGCACATATATATATATATA [GTGCAC_site9589]”, the “gcPBM binding intensity (ln)” value was 10.2 ± 0.21.

As to “TATATATATATATACACACACACAAAAAAAAAAAAA [CACACA_site1505]”, the “gcPBM binding intensity (ln)” value is 10.2 ± 0.21.

Consider “TTTTTTTGCTCTTTTTATATATATATATATATATAT [GTGCAC_negctrl_site70]”, for which the “gcPBM binding intensity (ln)” value turned out to be 10.2 ± 0.46.

For “TATAAAAGTGGACACACACACATATATATATATATA [CACACA_site4673]”, the “gcPBM binding intensity (ln)” value is 10.2 ± 0.64.

Regarding “ACAAAAAAATGAAAAGAAAAAGATATACCCCAATAT [CACACA_negctrl_site509]”, the “gcPBM binding intensity (ln)” value turned out to be 8.99 ± 0.8.

In the case of “TACAAAAGCGATACGGCACACATTTCCTGTTTAAAT [CACACA_site2746]”, the “gcPBM binding intensity (ln)” value was 8.74 ± 0.33.

In the case of “TATATATATATATATAGTACACATATCACATAAATG [XGTACX_site6379]”, the “gcPBM binding intensity (ln)” value came out at 10.2 ± 0.23.

Regarding “AGACGAAAATAATAAAGTACTAAAAAAAAAAAAAAA [XGTACX_site927]”, the “gcPBM binding intensity (ln)” value was determined as 8.14 ± 0.51.

Consider “TTTTTTTTTCTTTCTTTCTTTTGTAAAAACCTCAAA [CACACA_negctrl_site723]”, for which the “gcPBM binding intensity (ln)” value turned out to be 8.46 ± 0.37.

Consider “TATATAATACGAATTTGTACATATTAAATAAATTAT [XGTACX_site93]”, for which the “gcPBM binding intensity (ln)” value worked out at 8.41 ± 0.37.

In the case of “TATTTTAACTTCTCATGTACATATATTATGTCTATA [XGTACX_site249]”, the “gcPBM binding intensity (ln)” value worked out at 9.01 ± 0.39.

Take “CGTATGTGCGGACATGCATGCAATATACAAGAAAAA [TGCATGCA_site145]”: the “gcPBM binding intensity (ln)” value came out at 10.2 ± 0.28.

Turning to “ATAAATATATATATAGTGCATATAAGCCACCTTCAA [GTGCAC_site9628]”, the “gcPBM binding intensity (ln)” value was 8.86 ± 0.014.

Consider “CGCTCTCTTTAATATTGTACATATATATTATATATA [XGTACX_site7017]”, for which the “gcPBM binding intensity (ln)” value was determined as 8.77 ± 0.35.

As for “AAAAAAAGGTAAAATTGTACATACGCACAAAAATAT [XGTACX_site2887]”, the “gcPBM binding intensity (ln)” value worked out at 8.73 ± 0.33.

Take “TTTTTTAAATGTATTAAAATTATATATATATATATA [GTGCAC_negctrl_site570]”: the “gcPBM binding intensity (ln)” value amounted to 10.2 ± 0.25.

Take “GGGGACGCGGGTGGGGGTACTCACACTATGCAAAAT [XGTACX_site7745]”: the “gcPBM binding intensity (ln)” value is 10.3 ± 0.4.

Take “AGAAATAAGAAATATACACACATATATATATATATA [CACACA_site2808]”: the “gcPBM binding intensity (ln)” value stood at 10.2 ± 0.18.

Turning to “TACAATTCGTAATACACACACATATAAATAAATATT [CACACA_site7720]”, the “gcPBM binding intensity (ln)” value was determined as 8.44 ± 0.38.

Turning to “TATATATATACATATTGTACATGTGTATATTTTTTT [XGTACX_site361]”, the “gcPBM binding intensity (ln)” value amounted to 8.93 ± 0.042.

Take “AAAAAAAAAAAAAAAAAAAAAAAAATATATATATAT [CACACA_negctrl_site436]”: the “gcPBM binding intensity (ln)” value was found to be 10 ± 0.31.

“TCGAACATTAACATAACACACATATATATATATATA [CACACA_site2900]”: the “gcPBM binding intensity (ln)” value was determined as 10.2 ± 0.32.

As for “ATATTTGCCCAAGATAGTACATATATATATATATAT [XGTACX_site7756]”, the “gcPBM binding intensity (ln)” value is 10.2 ± 0.24.

Consider “TGACCTGTTCAGGTAACACACATATAAACACATACA [CACACA_site4186]”, for which the “gcPBM binding intensity (ln)” value turned out to be 8.8 ± 0.43.

Regarding “AAAATAATAATAGGCACACATATATATATATATATA [CACACA_site2058]”, the “gcPBM binding intensity (ln)” value was determined as 10.1 ± 0.33.

As to “TACATAAATTTTAATACATGCAAATAAAATATATAA [TGCATGCA_site131]”, the “gcPBM binding intensity (ln)” value came out at 8.88 ± 0.4.

As for “GAAATTATGTAAAAAAGTACTAACATACATATATAT [XGTACX_site1794]”, the “gcPBM binding intensity (ln)” value came out at 8.61 ± 0.32.

On to “ATGTATGTGTATATATGTACATAATATATATCTTTT [XGTACX_site8666]”, for which the “gcPBM binding intensity (ln)” value was determined as 8.65 ± 0.32.

“TATATATACATATACACACATACGTACATACATATA [CACACA_site3585]”: the “gcPBM binding intensity (ln)” value is 8.75 ± 0.31.

With “ATAATAAAAATAAAATGTACATACATAAATATATAT [XGTACX_site6228]”, the “gcPBM binding intensity (ln)” value is 8.62 ± 0.28.

Take “TTAACAGTAAAACACAGTACATATATACTTAAAACA [XGTACX_site1930]”: the “gcPBM binding intensity (ln)” value is 8.59 ± 0.35.

With “AAAAATTTTATATTCACACACATATTTATATTTATA [CACACA_site6439]”, the “gcPBM binding intensity (ln)” value turned out to be 8.25 ± 0.27.

For “ATAATATATAATATAGTGCATTATTTATTAATTAAT [GTGCAC_site9852]”, the “gcPBM binding intensity (ln)” value amounted to 8.56 ± 0.085.
